Assay results: ChEMBL document CHEMBL4513216, “Probing the Open Global Health Chemical Diversity Library for Multistage-Active Starting Points for Next-Generation Antimalarials” (ACS Infect Dis, 2020)
Out of some 69,000 compounds screened, about 8,600 (12%) showed an effect of 50% or more. The sample holds strong results, similar compounds and a random draw of the others, so the mix is not that of the screen.

Each compound was assayed on Plasmodium berghei (assay: Screen against P. berghei liver stage (PbLuc), transformed with Luciferase, at 10uM). Details: tested at 10 uM.
Assay type: functional, HepG2

SMILES	INHIBITION [%]
CCC(C)C(=O)NCc1cccc(OCCN(C)C2CCOCC2)c1 (stereo unspecified)	39.5
CC1CN(CCOc2cccc(C#N)c2)CCN1Cc1nccn1C (stereo unspecified)	-3.2
CCOc1ccccc1C(=O)NCc1nncn1C1CC1	11.4
CCN(C(=O)c1nc2c(s1)CCCN2C)C(C)C	23.6
CCn1c(C)nnc1CN(C)C1CCN(Cc2nnc(C3CC3)o2)C1 (stereo unspecified)	36.1
CC(C)CS(=O)(=O)N1C[C@@H]2C[C@H](C(=O)N3CCOCC3)[C@H](C1)O2	83.2
CCn1ncc2c1C(COC)CN(Cc1cccnc1)C2 (stereo unspecified)	-67.6
COCc1noc(CCNc2ncnc3c2CCNCC3)n1	-58
CN1CCCc2cc(-c3cncn3CCNC3CCS(=O)(=O)C3)ccc21 (stereo unspecified)	32.3
Cc1nc(C(=O)N2CC(C)Sc3ccccc32)cs1 (stereo unspecified)	56.8
CC(C)NC(=O)c1ccc2nnc(C3CN(C)CCN3C)n2c1 (stereo unspecified)	-37.9
Cc1cc(C(F)(F)F)nc(CCNC(C)Cn2cncn2)n1 (stereo unspecified)	8.86
CC(C)N1CCOCC2(CN(Cc3cccs3)CCO2)C1 (stereo unspecified)	41.2
O=C(Nc1ccc(CCN2CCC(O)CC2)cc1)C1CCCCC1	29.2
COc1ccc(Cn2c(C3CCNCC3)cc3cccnc32)cc1	36.8
O=C(O)c1c(NC2CCC2)ncc2c1CCN(C1CCOC1)C2 (stereo unspecified)	11.3
CC(C)CSCCN1CCCN(S(C)(=O)=O)CC1	75.6
Cc1ccnn1CC(=O)N1CCN(C2CCc3ccccc3C2)CC1 (stereo unspecified)	10.7
Cc1cc(C(=O)N2CCC3(CC2)C(=O)N(C)CCN3CC(C)C)c(C)o1	49.4
CC(c1ccncc1)N(CCN(C)C)C(=O)Nc1ccc(Cl)cc1 (stereo unspecified)	8.49
CC1(C)CC(N(Cc2ccccc2)Cc2ncc[nH]2)CC(C)(C)N1	10.26
Nc1cc(-c2cccc3c2CCNC3)ncn1	28.7

SMILES	INHIBITION [%]
CC(C)NC(=O)N1CCN(C(=O)C(C)C)CC2(CC(=O)N(C)C2)C1 (stereo unspecified)	22.2
Fc1cnc(N2CCCC3(CN(Cc4ccccc4)CCO3)C2)nc1 (stereo unspecified)	-15.3
COc1ccccc1OC1CN(C(=O)c2ccc(C(C)=O)s2)C1	7.3
Cc1[nH]ncc1CCCNC(=O)Nc1ccc2c(c1)OC1(CCCC1)O2	70.3
COc1cnc(C2(O)CCN(C(=O)c3ccccn3)CC2)c(OC)n1	57.5
Cc1cc(C)n(CCN2CCC(N(C)Cc3nnc(C)n3C)C2)n1 (stereo unspecified)	54.6
Cc1cccc(COc2ccc(C(C)NC(=O)CNC(N)=O)cc2)c1 (stereo unspecified)	40.7
CCOC(=O)N1CCC2(CC1)N=C(CCC(C)C)NC2=O	-65
Cc1ccc(NC(C)(C)c2nnnn2-c2ccc(Cl)cc2)c(C)c1	81.1
Cc1noc(C)c1CN1Cc2cnn(C)c2C(COCC2CC2)C1 (stereo unspecified)	54.4
CCc1n[nH]c(C2CN(Cc3nnc(C4CC4)n3C)CCO2)n1 (stereo unspecified)	-17.5
CS(=O)(=O)c1ccc(CN2CCCC3(C2)C(=O)Nc2ccccc23)cc1 (stereo unspecified)	69
CCC(C)N(Cc1cc(C)n[nH]1)Cc1ccccc1Cl (stereo unspecified)	79
Cc1c[nH]c(C2CCCN(Cc3cccc(C(=O)O)c3)C2)n1 (stereo unspecified)	6.26
Cc1nc(CN2CCO[C@@H]3CN(Cc4ccsc4)C[C@@H]3C2)cs1	22.5
Cc1c2c(C(F)F)cc(SCC(=O)O)nc2nn1C	15.9
Cc1cc(C)n(-c2ccc(C(C)NS(=O)(=O)CCCS(C)(=O)=O)cc2)n1 (stereo unspecified)	47.4
CNC(=O)c1cccc(NC(=O)CN2CCCN(S(C)(=O)=O)CC2)c1	-7.27
CC(=O)c1cc(CN2C[C@@H]3CC[C@H]2CN(S(C)(=O)=O)C3)cs1	-52.2
CCN(CCSc1ccccc1)C(=O)c1cn(C2CCC(N)CC2)nn1 (stereo unspecified)	-56.6
N#CCCN(CC1CCCO1)C(=O)c1ccc2nonc2c1 (stereo unspecified)	2.59
CCN1CCc2[nH]cnc2C12CCN(Cc1ccc3nsnc3c1)CC2	23.6

SMILES	INHIBITION [%]
CCc1ncc(CN2CCN(CCOC)CC2)cn1	11.1
Cn1ccc(C(=O)NCc2ccc(Cn3ccnc3)cc2)cc1=O	-7.17
Cc1cn2c(n1)CCC(NS(=O)(=O)c1sc(C)nc1C)C2 (stereo unspecified)	21.5
CCc1noc(C(C)N2CCN(C(=O)CN3CCOCC3)CC2)n1 (stereo unspecified)	-25.8
Cc1cc(C)n(CC2CCN(CC(O)CN3CCOCC3)CC2)n1 (stereo unspecified)	-5.22
CCC(C)C(=O)NCc1c(C)nn(C)c1N1CCCN(C)CC1 (stereo unspecified)	-1.32
Cc1cc(N2CCN(CCO)CC2)nc(-c2ccncc2)n1	30
CCOc1ccc(NC(=O)NCC(C)(O)c2cccs2)cc1 (stereo unspecified)	40.6
CC(C)COC(C)C(=O)NCc1ccccc1 (stereo unspecified)	-10.1
CN(C)C(=O)N1Cc2nnn(C)c2C(COCc2cccnc2)C1 (stereo unspecified)	27.6
O=C(CCN1CCCCCC1c1ccco1)N1CCOCC1 (stereo unspecified)	19.5
Cn1c(SCC(O)COCc2ccc(Cl)cc2)nnc1C1CC1 (stereo unspecified)	-18.6
CCCS(=O)(=O)N1CCN(c2cc(-n3cnc(C)c3C)ncn2)CC1	27.2
CC(=O)N1CCc2nc(-c3ccc(F)cc3)nc(NC(C)C)c2CC1	64.7
Cc1noc(NCc2cn(C)nc2-c2ccncc2)n1	19.4
COc1ccc(CN2CCC3(CC2)CC(c2cccnc2)CO3)cc1 (stereo unspecified)	15.4
Cc1ocnc1C(=O)N(C)[C@@H]1CC[C@@H](n2ccnc2C)[C@@H]1O	45.9
Cc1n[nH]c(C)c1CCN(C)C(=O)C(c1cccnc1)N1CCOCC1 (stereo unspecified)	-12.5
Cc1ccc(-c2nc(CN3CCn4c(C)nnc4C3)cs2)o1	-31.8
Cn1cc(Br)c(C(=O)NCCCn2cc(Br)cn2)n1	-16.3
NS(=O)(=O)CC1CCN(c2ncccc2C(F)(F)F)CC1	20.6
CC(CN(C)C)Nc1nc(O)cc(Cc2ccccc2F)n1 (stereo unspecified)	39.3

SMILES	INHIBITION [%]
c1cncc(CN2CCO[C@@H]3CN(Cc4ccoc4)CC[C@@H]3C2)c1	50.9
Cc1ccc(CNC(=O)NCCCO)cc1	0.914
O=C(c1ccc(N2CCCCCC2)nn1)N1CCc2ccccc21	-30
c1cncc(-c2nnc([C@H]3CCN(CC4CC4)C3)o2)c1	67.8
CN(C)c1nc(N2CCCC2)nc2c1CCN(C(=O)c1ccco1)CC2	28.2
Cc1ccc(F)c(NC(=O)NCCCn2nc3ccccn3c2=O)c1	-0.113
Cc1cc(-c2nnn(CCNS(C)(=O)=O)n2)ccc1F	31.8
CNc1ncccc1CN1CCN2CCN(C)CC2C1 (stereo unspecified)	53.8
N#Cc1cccc(NS(=O)(=O)c2ccc(C(=O)O)cc2F)c1	45.7
CC(C)CNC(=O)CN1CCCC(c2ccc(C(=O)O)cc2)C1 (stereo unspecified)	33
CC(CC(=O)c1ccco1)NC(=O)c1ccccn1 (stereo unspecified)	42.1
CN(Cc1cncnc1)[C@H]1CN(C(=O)c2ccco2)[C@@H]2CCCO[C@@H]21	-35.8
c1ccc(CN2CCC(CNc3ncnc4c3CCNCC4)CC2)cc1	28.7
CS(=O)(=O)N1CCC(NC(=O)COc2ccccc2Cl)CC1	-19.9
CNS(=O)(=O)c1ccc(CNC(=O)c2c(C)oc(C)c2C)cc1	-6.14
O=C(Nc1cnn(CCN2CCOCC2)c1)c1ccccc1Cl	-13.4
CC(C)c1nc(CN2CCCCC2)cs1	47.9
CCN1CCN(c2nc3cn(-c4cnn(CC)c4)c(=O)c-3c[nH]2)CC1	36.6
CC(=O)N1N=C(c2ccco2)OC1C(=O)N(CC(C)C)CC(C)C (stereo unspecified)	-33
Cn1cc([C@@H]2CN(S(C)(=O)=O)C[C@H]2N)c2ccncc21	-10.795
COc1ccc(OC)c(C(C)Nc2ncnc3c2NC(=O)CN3)c1 (stereo unspecified)	24.2
C[C@]1(O)CCN(Cc2cccnc2)C[C@@H]1Oc1cccc(F)c1	44.1

SMILES	INHIBITION [%]
CC(C)N1CCCCC1c1nc(N(C)C)ncc1I (stereo unspecified)	-9.51
CN1CC2(CCN(Cc3cccc(C#N)c3)CC2)CC1=O	43.1
COCC(=O)N1CCN(S(=O)(=O)c2ccccc2)[C@H]2CS(=O)(=O)C[C@H]21	25.8
CCCNC(=O)c1ccc(S(=O)(=O)NC2(COC)CCCC2)cc1	56.3
CCOCc1nc2c(c(N3CCCn4nc(C)cc4C3)n1)CCNCC2	34.9
Cc1cnn(CC2CCCN2Cc2noc(CC(C)C)n2)c1 (stereo unspecified)	17.4
Cc1cccc(C(=O)N2CC[C@@H]3[C@H]2CCC(=O)N3c2ccccc2)n1	65.7
Cn1cc(CCC(=O)N2CCN(Cc3ccncc3)CC2)cn1	27.1
Cc1noc(C)c1CN1C[C@@H](OCC(=O)N(C)C)[C@H]2OCCC[C@H]21	74.8
CC(O)CNCc1ccc(OCc2ccc3c(c2)OCCO3)cc1 (stereo unspecified)	72.6
Cc1ccn2c(=O)cc(CSCC(=O)Nc3nnc(C(C)C)s3)nc2c1	52.5
Cn1cc(NC(=O)CNC(=O)N2CCN(c3ccc(F)cc3)CC2)cn1	9.55
Cc1n[nH]cc1CNC(=O)[C@H]1CCCCN1C(=O)OC(C)(C)C	34.1
CN(Cc1cnn(C)c1)C(=O)NCC1CCS(=O)(=O)C1 (stereo unspecified)	-22.3
O=C(CCc1cc2n(n1)CCN(CCCn1cccc1)C2)N1CCCC1	-1.54
O=C(c1cnccn1)N1CCCC2(CCN(Cc3cccnc3)C2)C1 (stereo unspecified)	-19.5
CCc1nc(CN2CCCN(C(=O)c3ccccc3)CC2)cs1	-155
CN(CC(=O)N1CCCC1Cn1cccn1)Cc1ccccc1 (stereo unspecified)	48.2
